ST2 IL33 inh: blocks human ST2 binding to IL-33 | Q01638 | AlphaLISA ST2-Fc/biotin-IL-33 interaction, 1 h | inhibition, % for hits at 17 µM | 78,000 tested, 2.3% active | AID 1259354; in the data active = inhibition above about 30%
Target sequence (Q01638 whole entry, looked up): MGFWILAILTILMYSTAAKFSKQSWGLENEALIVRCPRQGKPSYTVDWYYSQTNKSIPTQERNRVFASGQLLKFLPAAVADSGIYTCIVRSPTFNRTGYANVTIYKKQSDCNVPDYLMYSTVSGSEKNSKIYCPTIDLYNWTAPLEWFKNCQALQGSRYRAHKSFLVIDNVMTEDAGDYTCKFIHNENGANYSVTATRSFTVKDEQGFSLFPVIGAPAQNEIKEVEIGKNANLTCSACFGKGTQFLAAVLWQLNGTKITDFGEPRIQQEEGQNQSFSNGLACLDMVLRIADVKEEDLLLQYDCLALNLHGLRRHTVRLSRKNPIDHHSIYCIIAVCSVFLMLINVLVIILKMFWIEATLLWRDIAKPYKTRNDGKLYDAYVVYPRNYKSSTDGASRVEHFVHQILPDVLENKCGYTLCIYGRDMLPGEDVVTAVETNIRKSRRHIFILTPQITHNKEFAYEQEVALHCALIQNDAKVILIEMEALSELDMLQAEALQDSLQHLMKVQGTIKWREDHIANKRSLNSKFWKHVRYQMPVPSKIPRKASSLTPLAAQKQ
* = called active by the depositor. This is one part of a sample in which hits are shown more often than they occur.

For CCC(=O)N1c2ccccc2-c2nnc(SC)nc2OC1c1ccc(C(=O)O)cc1 (stereo not drawn) the results were ST2 IL33 inh inactive.
`CCOC(=O)c1cnc2c(C)c(Cl)ccc2c1Nc1ccccc1` gave ST2 IL33 inh inactive.
`Cc1nnc(NC(=O)CSc2cn(Cc3ccc(Cl)cc3)c3ccccc23)s1` gave ST2 IL33 inh inactive.
`Cc1ccc(-c2csc(NC(=O)CCCC(=O)O)n2)c(C)c1` gave ST2 IL33 inh inactive.
For Cc1cnn(C(C)CNC(=O)c2cc(COc3cccc(F)c3)[nH]n2)c1 (stereo not drawn) the results were ST2 IL33 inh inactive.
`COC1CCN(C(=O)CC2C(=O)NCCN2Cc2ccc(F)cc2Cl)CC1` (stereo not drawn) gave ST2 IL33 inh inactive.
Screening CCN(CC)C(=O)Cn1cc(/C=C2\C(=O)NC(=O)N(CC)C2=O)c2ccccc21 returned ST2 IL33 inh inactive.
For O=C(Nc1ccc(F)c(F)c1)c1cnccn1 the results were ST2 IL33 inh inactive.
C=CCOc1ccccc1CN1CCC(O)CC1 was read as ST2 IL33 inh inactive.
Screening Cc1nc(N2C(=O)C(O)=C(C(=O)c3cccs3)C2c2ccccc2F)sc1C (stereo not drawn) returned ST2 IL33 inh inactive.
Screening CCS(=O)(=O)c1ccc2oc(=O)c(C=C(O)c3ccc([N+](=O)[O-])cc3)nc2c1 returned ST2 IL33 inh inactive.
COc1ccc(CCNc2oc(COc3ccc(OC)cc3)nc2C#N)cc1 was read as ST2 IL33 inh 36%*.
Screening Cc1ccc(N2CN=c3s/c(=C\c4ccco4)c(=O)n3C2)cc1 returned ST2 IL33 inh 34%*.
Screening O=C(c1ccccc1Cl)N1CCN=C1SCc1cccnc1 returned ST2 IL33 inh inactive.
`COc1ccc(OC)c(-c2ccc(NC(=O)CN)c(F)c2)c1` gave ST2 IL33 inh inactive.
Screening COCCN(Cc1ccsc1)C(=O)[C@@H]1C[C@H](N)CN1C returned ST2 IL33 inh inactive.
For O=C(CN1CCCC1)N1c2ccccc2Sc2ccc(C(F)(F)F)cc21 the results were ST2 IL33 inh inactive.
Cc1ccc2oc(/C=C/c3nc4cc(C)ccc4o3)nc2c1 was read as ST2 IL33 inh inactive.
`CCOc1ccc2c(=O)c(-c3ccccc3OC)coc2c1` gave ST2 IL33 inh inactive.
Screening COc1ccc2c(=O)c(Oc3ccccc3)c(C)oc2c1OC returned ST2 IL33 inh 30%*.
Screening Cc1nc2c(sc3cc([N+](=O)[O-])cc(Sc4ccccc4)c32)c(=O)n1C returned ST2 IL33 inh inactive.
Screening CCN(CC)Cc1c(O)ccc2cc(-c3nc4ccccc4[nH]3)c(=O)oc12 returned ST2 IL33 inh inactive.
For COc1cc(C(=O)N2N=C(c3ccccc3)CC2c2ccc(N(C)C)cc2)cc(OC)c1OC (stereo not drawn) the results were ST2 IL33 inh 48%*.
`Nc1n[nH]c(-c2cccc([N+](=O)[O-])c2)n1` gave ST2 IL33 inh inactive.
`O=C(O)c1ccc2c(=O)n(CCc3ccccc3)c(=O)[nH]c2c1` gave ST2 IL33 inh inactive.
For CN(C)CC1(O)CCN(C(=O)CCc2ccc3c(c2)OCO3)C1 (stereo not drawn) the results were ST2 IL33 inh inactive.
Screening Cc1cc(-n2cccn2)ccc1CN1CCN(c2cc(=O)[nH]c(N)n2)CC1 returned ST2 IL33 inh 40%*.
CC1CCN(C(=O)C2CCC(Cn3c(=O)c4sccc4n(CC(N)=O)c3=O)CC2)CC1 (stereo not drawn) was read as ST2 IL33 inh inactive.
For Cc1nc(SC2CC(=O)N(c3ccc(Br)cc3)C2=O)c(C#N)c(C)c1C (stereo not drawn) the results were ST2 IL33 inh inactive.
Screening CCNC(=O)CC1SC(=Nc2ccc(OC)cc2)N(C)C1=O (stereo not drawn) returned ST2 IL33 inh inactive.
For c1cc2c(-c3ccc(NC4CCCC4)nn3)cc(NC3CCNCC3)nc2[nH]1 the results were ST2 IL33 inh 40%*.
For N#C/C(=C\c1ccc(-c2cccc(C(F)(F)F)c2)o1)C(=O)O the results were ST2 IL33 inh inactive.
Screening C=CCN1C(=O)/C(=C/c2ccccc2)SC1=Nc1cccc([N+](=O)[O-])c1 returned ST2 IL33 inh 47%*.
For O=C(O)CCC(=O)N[C@H]1CCN2C(=O)c3cc(-c4ccccc4)ccc3NC(=O)[C@H]12 the results were ST2 IL33 inh inactive.
Screening COc1cc(C(=O)Nc2ccc(-c3nc4cc(C)ccc4o3)c(O)c2)cc(OC)c1OC returned ST2 IL33 inh inactive.
CCn1nc(-c2ccccn2)nc2c(=O)n(C)c(=O)nc1-2 was read as ST2 IL33 inh inactive.
Screening CCOc1ccc(S(=O)(=O)NC(C)CC)c2cccnc12 (stereo not drawn) returned ST2 IL33 inh inactive.
O=C(NCc1ccccc1)c1ccc2nc3c(cc2c1)CCS3 was read as ST2 IL33 inh inactive.
Screening O=c1oc(-c2cc([N+](=O)[O-])ccc2Cl)nc2ccc(Br)cc12 returned ST2 IL33 inh inactive.
`Cc1noc(C)c1-c1ccc(Cl)c(Cl)c1` gave ST2 IL33 inh 49%*.
Cc1ccccc1CC1SC(=Nc2ccccc2)NC1=O (stereo not drawn) was read as ST2 IL33 inh inactive.
`CCc1ccc(C2=C/C(=C/c3cc(OC)ccc3OC)C(=O)O2)cc1` gave ST2 IL33 inh 38%*.
COc1cc(C(Nc2cc(C)ccn2)c2ccc3cccnc3c2O)ccc1O (stereo not drawn) was read as ST2 IL33 inh inactive.
`Cn1c(=O)c2c(nc(NCCOCCO)n2Cc2ccc(Cl)cc2)n(C)c1=O` gave ST2 IL33 inh inactive.
Screening Cc1ccccc1CSC1=NCCN1C(=O)c1ccccc1F returned ST2 IL33 inh inactive.
Screening CCn1nc(C)c(CN2CCC(Oc3ccccc3C(=O)N3CCCCC3)CC2)c1C returned ST2 IL33 inh inactive.
O=C(CN1C(=O)/C(=C\c2ccc(Cl)cc2)Sc2ccccc21)N1CCOCC1 was read as ST2 IL33 inh inactive.
For O=C(NCCc1ccccc1)C1CCN(c2ccc(-c3cccs3)nn2)CC1 the results were ST2 IL33 inh inactive.
For O=C1NC(=O)/C(=C/c2ccc([N+](=O)[O-])cc2)S1 the results were ST2 IL33 inh inactive.
`COc1cccc(C2CC(c3ccc(Br)cc3)=NN2C(=O)CCCC(=O)O)c1OC` (stereo not drawn) gave ST2 IL33 inh inactive.
Screening CN1C[C@@H](NC(=O)c2ccc(C(C)(C)C)cc2)C[C@H]1c1nc(-c2ccc3c(c2)OCO3)no1 returned ST2 IL33 inh 64%*.
Screening N#Cc1c(-n2ncnc2-c2cccs2)sc2c1CCCCC2 returned ST2 IL33 inh 44%*.
Screening O=S(=O)(N=S(N1CCCCC1)N1CCCCC1)c1ccccc1 returned ST2 IL33 inh inactive.
Cn1c(C(O)(c2ccccc2)c2nc3ccccc3n2C)nc2ccccc21 was read as ST2 IL33 inh inactive.
`O=[N+]([O-])c1cccc(-c2ncnn2-c2ccc(Br)cc2F)c1` gave ST2 IL33 inh inactive.
For COc1ccc(S(=O)(=O)N2CCC(C(=O)N3CCC(Cc4ccccc4)CC3)CC2)cc1 the results were ST2 IL33 inh inactive.
Screening CCOC(=O)c1cccc(NC(=O)N[C@H]2CO[C@H]3[C@@H]2OC[C@H]3OC(=O)Nc2ccccc2)c1 returned ST2 IL33 inh inactive.
Screening COc1ccc(N2C(=O)CC(Sc3ccccc3C(=O)O)C2=O)cc1 (stereo not drawn) returned ST2 IL33 inh inactive.
For CCOc1ccccc1N1CCN(Cc2ccc(OC)cc2OC)CC1 the results were ST2 IL33 inh inactive.
Screening Brc1ccc(-c2cn3ccc4ccccc4c3n2)cc1 returned ST2 IL33 inh inactive.

Compound activity as filed in PubChem BioAssay.
